Data: the supplement of paper PMC7393113
± gives the standard deviation of the averaged measurements.

System: iBMDM (immortalised mouse bone-marrow-derived macrophages), LPS-stimulated
Experiment: mitochondrial superoxide (MitoSOX fluorescence) fold increase over unstimulated control; higher = more LPS-induced mitochondrial ROS (less inhibition)
Details: inhibitor concentration: 500 nM; LPS: 100 ng/ml; time after LPS: 4 h
In short: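 Immortalised mouse bone-marrow-derived macrophages were seeded in triplicate in black 96-well plates and moved to phenol-red-free 1% FCS/DMEM for 20 h. They were pretreated 30 min with kinase inhibitors (500 nM), loaded with 1 μM MitoSox for 10 min, then given LPS (100 ng/ml). Fluorescence (excitation/emission 510/580 nm, ClarioStar plate reader) was read every 60 min for 4 h. Mitochondrial superoxide is fold induction over untreated control macrophages, averaged over three replicates.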

SMILES | mitochondrial superoxide
C=CC(=O)Nc1ccc2ncnc(Nc3ccc(OCc4cccc(F)c4)c(Cl)c3)c2c1 | 1.42 ± 0.13
COc1cc(OC)c(/C=C/S(=O)(=O)Cc2ccc(OC)c(NCC(=O)O)c2)c(OC)c1 | 1.23 ± 0.086
CN(C)CCOc1ccc(-c2nc(-c3ccncc3)c(-c3ccc4c(c3)CC/C4=N\O)[nH]2)cc1 | 1.31 ± 0.083
O=c1sn(-c2cccc3ccccc23)c(=O)n1Cc1ccccc1 [Tideglusib] | 1.29 ± 0.062
Cc1ccc(NC(=O)c2ccc(CN3CCN(C)CC3)cc2)cc1Nc1nccc(-c2cccnc2)n1 [Imatinib (STI571)] | 1.49 ± 0.12
Cc1ccc2nc(NCCN)c3ncc(C)n3c2c1 | 1.63 ± 0.047
CCc1ccc(/C=C2/SC(=S)NC2=O)cc1 | 1.36 ± 0.0082
CC1(C)CNc2cc(NC(=O)c3cccnc3NCc3ccncc3)ccc21 [Motesanib Diphosphate (AMG-706)] | 1.71 ± 0.053
O=c1ncn2nc(Sc3ccc(F)cc3F)ccc2c1-c1c(Cl)cccc1Cl | 1.28 ± 0.037
